From PubChem BioAssay (NCATS)
Inconclusive results are not listed. Active and inactive are the calls of the source. The call rests on the fitted dose curve; in most records, active means well fitted curve in the direction sought with a large enough effect; inconclusive means small, poorly fitted or top-dose-only effect, or another doubt; inactive means no such curve, though single readings can be large; an effect the other way counts as inactive or inconclusive.

Assays:
[1] = target: Calcium and integrin-binding protein 1 (Homo sapiens) (UniProt Q99828); assay: Primary qHTS for Identification of Calcium Integrin Binding Protein 1 (CIB1) Competitor (AID 1508620); conditions: CIB1-GST / FITC-alphaIIb peptide fluorescence polarization; series mostly up to 57.7 µM;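 further: GST tagged CIB1 binding a fluorescein labelled alphaIIb integrin peptide tracer; top concentration of the series differs between compounds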
Outline: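 Fluorescence polarization competition: GST-tagged CIB1 (1 uM final) preincubated with compound 15 min at room temperature, then FITC-labelled alphaIIb peptide (100 nM final) added. After 15 min at room temperature, polarization read at Ex 480/Em 540.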

[2] = Primary qHTS for inhibitors of nuclear receptor binding SET domain protein 2 (NSD2) in an isogenic RCH-ACV NSD2 p.E1099K mutant (9B) (AID 1645876); conditions: RCH-ACV NSD2 E1099K (9B) viability, CellTiter-Glo, 72 h; series mostly up to 44.9 µM; further: nearly all actives have a fitted effect of over 70% in size
[3] = Primary qHTS for inhibitors of nuclear receptor binding SET domain protein 2 (NSD2) in an RCH-ACV wild type WT cells (2C) (AID 1645877); conditions: RCH-ACV (leukaemia line) NSD2 WT (2C) viability, CellTiter-Glo, 72 h; series mostly up to 44.9 µM; further: nearly all actives have a fitted effect of over 70% in size

Measured: Potency

Calcium and integrin-binding protein 1 (Homo sapiens), sequence (Q99828 whole entry, looked up): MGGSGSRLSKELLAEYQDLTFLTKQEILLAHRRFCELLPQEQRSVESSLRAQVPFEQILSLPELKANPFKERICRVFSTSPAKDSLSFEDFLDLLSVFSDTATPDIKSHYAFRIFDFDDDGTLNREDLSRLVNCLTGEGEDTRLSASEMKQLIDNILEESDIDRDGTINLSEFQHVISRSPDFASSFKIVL

CC1C(=O)OCC2=CC[N+]3([O-])CCC(OC(=O)C(C)(O)C1(C)O)C23 (stereo not drawn)
inactive: all assays above

C[C@@H]1O[C@@H](O[C@H]2[C@H](Oc3cc(O)c(C(=O)CCc4ccc(O)cc4)c(O)c3)O[C@H](CO)[C@@H](O)[C@@H]2O)[C@H](O)[C@H](O)[C@H]1O
inactive: all assays above

CO[C@@H]1[C@]2(O)C(=O)N3/C=C\C(C)(C)c4[nH]c5ccccc5c4/C=C\3C(=O)N2[C@]23[C@H](CO)C(C)(C)N2c2ccccc2[C@]13O
inactive: all assays above

Cn1nccc1-c1ccccc1Oc1ccc(S(=O)(=O)Nc2nccs2)cc1C#N
inactive: all assays above

OCC1=C[C@@H](O)[C@@H]2C=CO[C@@H](O[C@@H]3O[C@H](CO)[C@@H](O)[C@H](O)[C@H]3O)[C@H]12
inactive: all assays above

CC1CC(O)/C=C/C(O)/C=C\C(=O)O1 (stereo not drawn)
inactive: all assays above

C/C(=C\CO)CC/C=C(\C)C(=O)O[C@@H]1O[C@H](CO)[C@@H](O)[C@H](O)[C@H]1O
inactive: all assays above

CC1(C)CCC[C@@]2(C)[C@H]1[C@H](O)C=C(CO)[C@]2(O)CO
inactive: all assays above

COc1cc(CO)cc(OC)c1O[C@@H]1O[C@H](CO)[C@@H](O)[C@H](O)[C@H]1O
inactive: all assays above

CC(C)(CC(=O)N1CCCC1)NCC(=O)N1C[C@@H](F)C[C@H]1C#N
inactive: all assays above

COc1c2ccoc2nc2c(OC)c(O[C@@H]3O[C@@H](C)[C@H](O)[C@@H](O[C@@H]4O[C@H](CO)[C@@H](O)[C@H](O)[C@H]4O)[C@H]3OC(C)=O)ccc12
inactive: all assays above
